Columns and labels:
Experiment in all cases: log2 ratio of Biotin-Ahx-Ub-VS probe labelling (fragment/DMSO); higher = less target engagement (more negative = stronger competition), active = hit call of the paper (q ≤ 0.05, log2 ratio ≤ -1)
Conditions in all cases: compound concentration: 200 uM; treatment time: 3 h
USP34 = USP34 (UniProt Q70CQ2)
How it was run: (§1)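 Labelling with Biotin-Ahx-Ub-VS (0.5 µM final, 1 h) followed a 3 h triplicate treatment of HEK293T lysate (495 µg per sample, Tris/CHAPS/IGEPAL buffer with protease inhibitors) with fragment at 200 µM or vehicle. Labelled DUBs were NeutrAvidin-enriched, digested with LysC and trypsin, and run by diaPASEF LC-MS/MS. The values, average log2 fragment/vehicle ratios by unpaired t-test, come from global-median-normalised Spectronaut label-free quantities. Proteins with ≥2 unique peptides were used.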

USP36 = target: T1, USP36 (UniProt Q9P275)
T1 sequence (whole entry): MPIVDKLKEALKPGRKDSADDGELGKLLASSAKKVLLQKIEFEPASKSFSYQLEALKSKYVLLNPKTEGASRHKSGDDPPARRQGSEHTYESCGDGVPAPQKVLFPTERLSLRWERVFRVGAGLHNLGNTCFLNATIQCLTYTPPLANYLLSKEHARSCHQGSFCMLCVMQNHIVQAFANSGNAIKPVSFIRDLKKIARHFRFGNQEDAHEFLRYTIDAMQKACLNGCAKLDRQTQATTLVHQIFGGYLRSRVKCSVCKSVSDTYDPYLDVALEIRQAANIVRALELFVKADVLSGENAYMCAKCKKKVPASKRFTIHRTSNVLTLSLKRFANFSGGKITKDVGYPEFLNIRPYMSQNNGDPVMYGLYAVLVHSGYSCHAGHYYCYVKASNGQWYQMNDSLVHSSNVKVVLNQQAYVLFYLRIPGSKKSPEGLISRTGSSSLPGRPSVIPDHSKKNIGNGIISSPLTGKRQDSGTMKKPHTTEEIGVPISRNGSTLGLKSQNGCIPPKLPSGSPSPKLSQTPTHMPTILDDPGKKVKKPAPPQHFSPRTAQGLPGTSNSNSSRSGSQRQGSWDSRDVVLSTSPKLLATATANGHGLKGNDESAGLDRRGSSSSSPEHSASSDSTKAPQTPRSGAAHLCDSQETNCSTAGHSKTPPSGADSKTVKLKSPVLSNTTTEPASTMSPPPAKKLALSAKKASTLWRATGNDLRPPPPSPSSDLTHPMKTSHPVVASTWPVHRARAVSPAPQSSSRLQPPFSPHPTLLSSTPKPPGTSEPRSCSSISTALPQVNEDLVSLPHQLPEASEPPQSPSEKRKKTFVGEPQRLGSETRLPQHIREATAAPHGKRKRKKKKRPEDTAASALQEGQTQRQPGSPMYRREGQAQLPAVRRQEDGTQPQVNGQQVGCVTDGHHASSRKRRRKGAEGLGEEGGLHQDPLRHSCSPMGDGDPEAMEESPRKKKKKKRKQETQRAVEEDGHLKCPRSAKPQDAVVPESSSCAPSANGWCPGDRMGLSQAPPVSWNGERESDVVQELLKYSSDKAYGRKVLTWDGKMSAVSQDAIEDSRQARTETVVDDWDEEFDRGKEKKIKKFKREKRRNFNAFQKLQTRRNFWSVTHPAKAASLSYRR
How it was run: as §1

USP38 = target: T2, USP38 (UniProt Q8NB14)
T2 sequence (whole entry): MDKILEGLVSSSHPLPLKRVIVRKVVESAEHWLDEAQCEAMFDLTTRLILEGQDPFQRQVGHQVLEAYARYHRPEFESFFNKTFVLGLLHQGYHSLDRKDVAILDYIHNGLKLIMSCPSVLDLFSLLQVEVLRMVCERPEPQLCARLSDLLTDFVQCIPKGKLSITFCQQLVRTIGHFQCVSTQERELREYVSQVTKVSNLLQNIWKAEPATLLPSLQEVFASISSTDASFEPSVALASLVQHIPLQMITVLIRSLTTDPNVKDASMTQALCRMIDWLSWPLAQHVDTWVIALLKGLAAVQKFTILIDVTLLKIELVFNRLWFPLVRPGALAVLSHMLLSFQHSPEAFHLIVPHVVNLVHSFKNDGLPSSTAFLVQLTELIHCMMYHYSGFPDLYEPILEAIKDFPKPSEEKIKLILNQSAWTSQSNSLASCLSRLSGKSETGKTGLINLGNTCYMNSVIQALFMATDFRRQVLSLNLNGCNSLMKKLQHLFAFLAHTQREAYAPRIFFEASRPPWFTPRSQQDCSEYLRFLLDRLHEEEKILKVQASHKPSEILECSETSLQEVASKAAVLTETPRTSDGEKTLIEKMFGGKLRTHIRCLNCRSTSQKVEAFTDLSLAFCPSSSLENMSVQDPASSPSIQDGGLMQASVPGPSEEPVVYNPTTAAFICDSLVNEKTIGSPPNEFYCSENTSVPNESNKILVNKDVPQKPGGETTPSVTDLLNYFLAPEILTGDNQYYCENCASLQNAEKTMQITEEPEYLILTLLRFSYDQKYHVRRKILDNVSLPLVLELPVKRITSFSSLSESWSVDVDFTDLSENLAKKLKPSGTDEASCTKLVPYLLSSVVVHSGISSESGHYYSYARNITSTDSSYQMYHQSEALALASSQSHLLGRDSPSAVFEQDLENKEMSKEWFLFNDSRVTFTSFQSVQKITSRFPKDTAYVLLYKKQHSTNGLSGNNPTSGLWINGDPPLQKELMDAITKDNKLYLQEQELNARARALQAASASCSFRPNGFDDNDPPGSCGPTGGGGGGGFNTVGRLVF
How it was run: as §1

USP39 = target: T3, USP39 (UniProt Q53GS9)
T3 sequence (whole entry): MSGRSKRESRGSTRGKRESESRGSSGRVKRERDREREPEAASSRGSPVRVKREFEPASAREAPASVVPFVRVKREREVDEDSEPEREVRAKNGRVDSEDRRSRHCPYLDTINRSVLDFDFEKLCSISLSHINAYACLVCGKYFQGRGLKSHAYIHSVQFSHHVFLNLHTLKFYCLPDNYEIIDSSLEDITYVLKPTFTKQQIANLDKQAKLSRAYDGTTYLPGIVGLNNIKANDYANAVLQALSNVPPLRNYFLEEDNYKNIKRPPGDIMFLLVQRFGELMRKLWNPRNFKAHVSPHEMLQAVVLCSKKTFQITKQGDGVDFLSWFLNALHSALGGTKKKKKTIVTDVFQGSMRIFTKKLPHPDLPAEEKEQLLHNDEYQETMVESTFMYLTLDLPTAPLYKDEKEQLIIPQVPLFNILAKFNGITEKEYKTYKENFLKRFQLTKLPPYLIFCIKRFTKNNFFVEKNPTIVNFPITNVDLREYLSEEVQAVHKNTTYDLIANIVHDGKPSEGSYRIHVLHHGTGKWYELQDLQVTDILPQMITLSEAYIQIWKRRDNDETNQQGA
How it was run: as §1

USP4 = target: T4, USP4 (UniProt Q13107)
T4 sequence (whole entry): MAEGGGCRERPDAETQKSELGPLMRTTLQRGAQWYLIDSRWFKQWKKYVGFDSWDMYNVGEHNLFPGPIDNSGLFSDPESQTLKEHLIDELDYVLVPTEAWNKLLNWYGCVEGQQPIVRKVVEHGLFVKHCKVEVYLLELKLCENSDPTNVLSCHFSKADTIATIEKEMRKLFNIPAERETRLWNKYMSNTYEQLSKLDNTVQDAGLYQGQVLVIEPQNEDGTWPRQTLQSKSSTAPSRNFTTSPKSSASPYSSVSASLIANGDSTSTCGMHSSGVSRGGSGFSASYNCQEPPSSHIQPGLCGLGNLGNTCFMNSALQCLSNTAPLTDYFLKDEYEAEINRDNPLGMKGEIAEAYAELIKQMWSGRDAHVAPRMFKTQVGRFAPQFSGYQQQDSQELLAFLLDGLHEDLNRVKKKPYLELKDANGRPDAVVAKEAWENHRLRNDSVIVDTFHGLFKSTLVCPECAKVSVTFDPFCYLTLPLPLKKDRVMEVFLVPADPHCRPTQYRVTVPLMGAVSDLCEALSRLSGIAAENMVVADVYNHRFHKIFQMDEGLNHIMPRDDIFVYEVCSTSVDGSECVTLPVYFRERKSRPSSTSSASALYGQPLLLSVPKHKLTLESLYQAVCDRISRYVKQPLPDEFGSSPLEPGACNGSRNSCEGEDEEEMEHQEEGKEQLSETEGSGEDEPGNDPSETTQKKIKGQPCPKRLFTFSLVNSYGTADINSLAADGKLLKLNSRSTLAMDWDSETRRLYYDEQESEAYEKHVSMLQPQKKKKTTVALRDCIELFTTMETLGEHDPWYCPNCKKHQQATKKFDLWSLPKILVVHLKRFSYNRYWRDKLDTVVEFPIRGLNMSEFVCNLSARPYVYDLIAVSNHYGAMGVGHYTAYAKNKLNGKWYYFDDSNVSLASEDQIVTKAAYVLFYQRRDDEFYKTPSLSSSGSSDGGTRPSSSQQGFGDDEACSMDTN
How it was run: as §1

Measured: log2 ratio of Biotin-Ahx-Ub-VS probe labelling

USP34, sequence (Q70CQ2 whole entry, the tested form may be a part): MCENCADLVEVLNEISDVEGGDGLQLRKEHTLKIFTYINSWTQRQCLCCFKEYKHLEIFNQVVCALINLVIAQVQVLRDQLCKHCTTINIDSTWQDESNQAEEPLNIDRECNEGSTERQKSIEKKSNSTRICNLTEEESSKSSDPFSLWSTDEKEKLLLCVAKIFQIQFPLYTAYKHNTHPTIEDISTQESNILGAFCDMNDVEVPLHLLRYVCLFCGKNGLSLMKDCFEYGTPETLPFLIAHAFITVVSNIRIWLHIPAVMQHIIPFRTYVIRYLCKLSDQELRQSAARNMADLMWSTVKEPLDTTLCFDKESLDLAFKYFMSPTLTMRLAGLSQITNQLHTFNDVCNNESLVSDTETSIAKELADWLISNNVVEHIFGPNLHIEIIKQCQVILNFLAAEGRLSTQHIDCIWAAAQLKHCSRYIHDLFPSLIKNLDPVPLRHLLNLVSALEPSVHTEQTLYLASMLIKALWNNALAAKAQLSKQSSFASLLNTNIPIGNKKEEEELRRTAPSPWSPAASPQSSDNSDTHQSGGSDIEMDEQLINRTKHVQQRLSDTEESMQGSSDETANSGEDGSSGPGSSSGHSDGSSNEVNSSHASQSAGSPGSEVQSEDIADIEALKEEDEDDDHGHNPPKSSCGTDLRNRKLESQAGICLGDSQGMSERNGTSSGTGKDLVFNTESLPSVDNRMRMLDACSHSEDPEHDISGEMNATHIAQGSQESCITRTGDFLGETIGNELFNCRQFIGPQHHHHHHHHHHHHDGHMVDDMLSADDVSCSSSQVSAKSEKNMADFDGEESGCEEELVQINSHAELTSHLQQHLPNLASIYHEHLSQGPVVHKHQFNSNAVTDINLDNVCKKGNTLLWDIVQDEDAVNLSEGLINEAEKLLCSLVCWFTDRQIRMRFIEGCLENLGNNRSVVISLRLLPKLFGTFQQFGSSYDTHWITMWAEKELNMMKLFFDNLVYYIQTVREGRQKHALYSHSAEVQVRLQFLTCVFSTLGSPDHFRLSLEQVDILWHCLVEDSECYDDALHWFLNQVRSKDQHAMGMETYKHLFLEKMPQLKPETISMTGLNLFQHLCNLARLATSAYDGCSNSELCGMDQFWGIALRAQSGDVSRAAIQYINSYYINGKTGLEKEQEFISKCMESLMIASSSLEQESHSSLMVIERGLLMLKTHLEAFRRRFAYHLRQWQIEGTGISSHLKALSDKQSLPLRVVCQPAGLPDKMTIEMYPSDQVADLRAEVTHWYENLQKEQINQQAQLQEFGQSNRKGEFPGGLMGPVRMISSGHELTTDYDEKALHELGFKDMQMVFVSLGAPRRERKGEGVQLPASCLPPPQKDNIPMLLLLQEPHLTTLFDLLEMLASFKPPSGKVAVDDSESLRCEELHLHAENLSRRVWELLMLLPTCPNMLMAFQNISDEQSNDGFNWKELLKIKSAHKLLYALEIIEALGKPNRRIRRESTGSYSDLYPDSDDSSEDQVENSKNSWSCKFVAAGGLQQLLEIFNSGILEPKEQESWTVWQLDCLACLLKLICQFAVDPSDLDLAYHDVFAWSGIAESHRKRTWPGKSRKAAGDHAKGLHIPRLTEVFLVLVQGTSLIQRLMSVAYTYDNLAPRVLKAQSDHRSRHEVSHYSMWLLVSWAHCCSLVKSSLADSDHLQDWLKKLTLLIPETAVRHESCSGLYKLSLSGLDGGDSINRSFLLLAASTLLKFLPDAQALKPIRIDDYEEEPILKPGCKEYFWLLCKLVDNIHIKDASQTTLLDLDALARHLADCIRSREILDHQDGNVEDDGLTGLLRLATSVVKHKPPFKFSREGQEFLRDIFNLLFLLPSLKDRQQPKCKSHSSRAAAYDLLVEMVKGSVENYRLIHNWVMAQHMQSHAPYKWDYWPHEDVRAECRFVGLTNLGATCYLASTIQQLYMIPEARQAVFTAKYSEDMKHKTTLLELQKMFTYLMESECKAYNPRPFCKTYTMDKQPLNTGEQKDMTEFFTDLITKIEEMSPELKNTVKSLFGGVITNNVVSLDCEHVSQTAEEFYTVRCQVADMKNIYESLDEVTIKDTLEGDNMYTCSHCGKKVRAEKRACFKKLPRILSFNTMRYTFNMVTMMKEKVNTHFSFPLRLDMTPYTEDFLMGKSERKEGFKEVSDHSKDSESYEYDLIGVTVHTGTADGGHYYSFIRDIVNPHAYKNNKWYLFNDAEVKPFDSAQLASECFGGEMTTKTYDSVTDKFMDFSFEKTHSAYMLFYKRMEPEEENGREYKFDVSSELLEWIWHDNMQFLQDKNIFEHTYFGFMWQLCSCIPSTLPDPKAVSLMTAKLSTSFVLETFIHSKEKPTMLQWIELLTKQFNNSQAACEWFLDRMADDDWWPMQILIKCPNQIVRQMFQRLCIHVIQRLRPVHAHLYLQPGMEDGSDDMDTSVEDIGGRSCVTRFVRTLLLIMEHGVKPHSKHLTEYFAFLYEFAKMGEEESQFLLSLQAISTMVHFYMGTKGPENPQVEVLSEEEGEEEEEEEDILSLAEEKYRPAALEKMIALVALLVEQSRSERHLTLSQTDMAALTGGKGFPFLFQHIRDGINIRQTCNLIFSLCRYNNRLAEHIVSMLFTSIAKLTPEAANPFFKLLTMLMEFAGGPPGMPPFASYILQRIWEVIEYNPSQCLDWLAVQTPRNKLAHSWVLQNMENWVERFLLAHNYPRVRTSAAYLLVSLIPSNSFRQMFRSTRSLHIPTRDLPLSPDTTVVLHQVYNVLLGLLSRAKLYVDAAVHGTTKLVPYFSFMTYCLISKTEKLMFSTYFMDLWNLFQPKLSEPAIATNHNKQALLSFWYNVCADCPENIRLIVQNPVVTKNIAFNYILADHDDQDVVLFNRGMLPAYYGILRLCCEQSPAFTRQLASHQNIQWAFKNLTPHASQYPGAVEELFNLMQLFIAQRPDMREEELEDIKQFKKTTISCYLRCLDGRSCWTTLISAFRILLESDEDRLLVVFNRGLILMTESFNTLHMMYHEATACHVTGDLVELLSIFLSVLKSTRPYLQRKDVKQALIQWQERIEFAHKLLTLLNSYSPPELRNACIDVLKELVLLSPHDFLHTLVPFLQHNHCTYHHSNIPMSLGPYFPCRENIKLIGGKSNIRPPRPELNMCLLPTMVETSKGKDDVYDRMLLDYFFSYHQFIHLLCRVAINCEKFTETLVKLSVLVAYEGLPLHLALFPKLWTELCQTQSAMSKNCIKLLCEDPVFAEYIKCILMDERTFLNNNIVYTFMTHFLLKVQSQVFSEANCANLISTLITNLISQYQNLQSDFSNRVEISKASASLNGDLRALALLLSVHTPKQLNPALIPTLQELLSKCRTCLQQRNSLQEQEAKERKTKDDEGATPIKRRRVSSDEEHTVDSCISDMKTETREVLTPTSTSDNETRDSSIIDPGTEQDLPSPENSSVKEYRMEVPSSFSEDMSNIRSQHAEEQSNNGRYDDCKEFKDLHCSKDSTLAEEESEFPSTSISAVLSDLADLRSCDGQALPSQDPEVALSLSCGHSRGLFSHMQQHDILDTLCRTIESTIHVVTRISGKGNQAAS

C[C@H]1CN(C(=O)CCl)CCN1C(=O)c1cnn(C)c1.Cl
inactive: USP34 -0.052 | USP36 -0.171 | USP38 -0.0453 | USP39 0.0473 | USP4 -0.115
